Compound activity as filed in PubChem.
Six1-Eya2 blk – inhibitors of human Six1/Eya2 interaction; AlphaScreen GST-Six1/His-Eya2 binding, biochemical; stronger effect = lower value; activity change, % (no concentration beside the values); AID 651725; 360,000 tested, 0.56% active; in the data active = activity change below about -65%; inconclusive = mostly about -30% to -63%
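GST-Six1 + His-Eya2 (5X stock: 250/500 nM); Tris pH 8.0, 300 mM NaCl, 0.05% BSA, 0.02% Tween 20; GSH donor/Ni acceptor beads; 1 h 37 °C dark; AlphaScreen readout.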
DT40 TDP1 no CPT – qHTS for Inhibitors of human tyrosyl-DNA phosphodiesterase 1 (TDP1): qHTS in cells in absence of CPT. AID 686978, 2013. Potency, µM (top dose mostly 46.2 µM), most hits filed as inhibitors. DT40 Tdp1-/- hTDP1 cells, no CPT, ATP luminescence, 48 h. 420,000 tested, 15% active; also: nearly all actives have a fitted effect of over 55% in size
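Camptothecin absent (DMSO only). Human TDP1-complemented DT40 knockout cells, 400 cells/well, 37 °C for minimum 48 hr; ATP measured via CellTiter-Glo, 30 min dark incubation, luminescence.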
CtBP-E1A inh – CtBP/E1A binding inhibition; AlphaScreen GST-E1A/His-CtBP binding, 1536-well; stronger effect = lower value; activity change, % (no concentration beside the values); AID 651724; 340,000 tested, 0.49% active; in the data active = activity change below about -65%; inconclusive = mostly about -30% to -63%
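Protein mix (5X: 125 nM each GST-E1A, His-CtBP) was incubated with pinned compound 2 h at 37 deg C in dark, in 50 mM Tris pH 8.0 buffer with 300 mM NaCl. Glutathione donor and nickel acceptor beads followed; AlphaScreen signal read after 1 h.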
IL1B secr inh – inhibitors of inflammasome signaling (IL-1 beta secretion) | THP-1 LPS/ATP IL-1B secretion, AlphaLISA, 16 h; stronger effect = lower value | activity change, % at 57.5 µM | 360,000 tested, 4.7% active | AID 743279; in the data active = activity change below about -50%; inconclusive = mostly about -30% to -49%
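Secreted IL-1B measured by AlphaLISA bead assay after 16 h compound exposure of THP-1 cells; compounds (final up to 57.5 uM) added 1 h before LPS (250 ng/mL) and ATP (1.25 mM) stimulation; lower signal means less secretion.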
TDP1 inh – inhibitors of human tyrosyl-DNA phosphodiesterase TDP1. Q9NUW8. recombinant TDP1, AlphaScreen DNA substrate cleavage. Potency, µM (series often up to 130 µM), hits mostly inhibitors. 350,000 tested, 0.28% active. AID 485290; also: nearly all actives have a fitted effect of over 40% in size
Target sequence (Q9NUW8 whole entry, looked up): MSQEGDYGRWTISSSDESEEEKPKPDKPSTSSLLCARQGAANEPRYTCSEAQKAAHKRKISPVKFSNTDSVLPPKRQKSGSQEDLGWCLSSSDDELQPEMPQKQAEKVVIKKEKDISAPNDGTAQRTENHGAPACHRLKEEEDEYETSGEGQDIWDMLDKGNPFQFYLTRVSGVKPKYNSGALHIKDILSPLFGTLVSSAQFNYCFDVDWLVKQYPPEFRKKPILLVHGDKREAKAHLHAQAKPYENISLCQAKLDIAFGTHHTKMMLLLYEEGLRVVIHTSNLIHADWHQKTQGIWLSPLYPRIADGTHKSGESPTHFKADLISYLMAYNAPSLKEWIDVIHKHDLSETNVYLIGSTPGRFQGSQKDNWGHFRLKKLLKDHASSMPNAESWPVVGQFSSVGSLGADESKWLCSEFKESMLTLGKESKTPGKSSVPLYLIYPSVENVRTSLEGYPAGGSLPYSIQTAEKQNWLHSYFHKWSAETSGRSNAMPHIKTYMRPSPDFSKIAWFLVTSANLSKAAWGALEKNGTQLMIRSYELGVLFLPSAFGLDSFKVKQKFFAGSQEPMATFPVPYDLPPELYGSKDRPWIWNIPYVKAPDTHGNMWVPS
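Tdp1 1 nM final; 15 min RT w/ cpd; substrate 15 nM, 5 min; beads 10 ug/ml, 10 min; AlphaScreen read. Neg ctrl: no enzyme.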
TDP1 cell CPT – growth inhibition of DT40 Tdp1-/-;hTDP1 cells with camptothecin (screen for TDP1 inhibitors) | chicken DT40 Tdp1-/-;hTDP1 cells + 20 nM CPT, ATP luminescence, 48 h | Potency, µM (highest dose often 46.2 µM), hits mostly inhibitors | 420,000 tested, 12% active; also: nearly all actives have a fitted effect of over 55% in size
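Chicken DT40 Tdp1-/- cells complemented with human TDP1, 400 cells/well, exposed to compounds plus 20 nM camptothecin for at least 48 h at 37 C; viability read as ATP content by CellTiter-Glo luminescence.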
Hits are given with their value; n = inactive; u = inconclusive; x = no result given; [ ] = dose if it differs, or a comment. Rows were chosen to be rich in hits. Some 18% of all compounds tested hit in one or more screens of this group. Unless noted, calls follow the shape of the dose curve; as a rule, active = well fitted curve in the direction sought with a large enough effect; inconclusive = small, poorly fitted or top-dose-only effect, or another doubt; inactive = no such curve, though single readings can be large; an effect the other way counts as inactive or inconclusive.

SMILES	Six1-Eya2 blk	DT40 TDP1 no CPT	CtBP-E1A inh	IL1B secr inh	TDP1 inh	TDP1 cell CPT
Cc1cc(C)c(S(=O)(=O)/N=C2\C=C(Nc3ccc(C(=O)O)cc3)C(=O)c3ccccc32)c(C)c1	u	3.7µM	-72	-104	n	3.7µM
COc1cc(CC(=O)OCC(=O)c2ccc3c(c2)OCCO3)cc(OC)c1OC	n	1.3µM	n	n	n	1.3µM
CCC(C)N(C)Cc1cccc(C2(O)CCN(S(=O)(=O)c3ccc(F)c(C)c3)CC2)c1 (stereo not drawn)	n	18µM	n	n	n	18µM
CCN(Cc1nc(-c2ccc(OC)cc2)no1)C(=O)c1ccc2c(c1)OCO2	n	n	n	n	n[0.0935 µM]	n
Cc1nn(-c2ccccc2)c(C)c1/C=N/NC(=O)c1cc(-c2ccc(Br)s2)[nH]n1	n	4.61µM	n	n	n	2.91µM
O=[N+]([O-])c1ccc(O)c2cccnc12	n	n	n	n	n	n
Cc1nc(CSc2nnc(Nc3cccc(C)c3C)s2)cs1	n	n	n	u	n	n
O=C(NC1CC(=O)N(c2ccccc2)C1)C(c1ccccc1)c1ccccc1 (stereo not drawn)	x	u	x	x	n	u
CCCN(CCC)c1nn2c(=O)c(C(=O)NCc3cccc(OC)c3)cnc2s1	x	16µM	x	x	n	u
CCOc1ccc2nc(NC(=O)CN3CCC(n4nnc5cc(C(F)(F)F)ccc54)CC3)sc2c1	n	23µM	n	n	n	15µM
Cc1cccc(NC(=O)CC2Nc3cccc4cccc(c34)NC2=O)c1 (stereo not drawn)	n	u	n	n	n	16.4µM
CC(C)(C)C(=O)NCCCc1nc2ccccc2n1CCCOc1ccc(Cl)cc1	n	8.2µM	n	-74.3	n	6.51µM
CCOc1ccc(NC(=O)Nc2ccc(Cc3ccncc3)cc2)cc1	n	u	n	n	x	n
CCOC(=O)N1CCN(CCCc2ccccc2)CC1	n	n	n	n	x	n
COc1ccc(NC(=O)C2(C)Cc3c(-c4ccc(NC(C)=O)cc4)ccnc3O2)cc1OC (stereo not drawn)	n	13µM	n	n	x	u
Clc1ccc2c(NCc3ccccc3)ccnc2c1	n	10µM	n	-99	n	u
N#CCC(=O)N1CCN(Cc2ccc3c(c2)OCO3)CC1	n	n	x	n	x	n
COC(=O)N1CCC2(CCCN(c3cccc(-c4ccccc4)c3)C2)CC1	x	u	x	x	x	n
COc1ccccc1N1CCN(C(=O)NCc2ccc(Cl)cc2)CC1	n	u	n	n	n	n
CCCC(=O)Nc1ccc(C(=O)/C=C/c2ccc(SC)cc2)cc1	n	18µM	n	n	n	13µM
Cc1c(C(=O)NCCCN2CCOCC2)sc2nc(-c3ccccc3)cn12	x	x	x	x	n	x
CCOC(=O)C1(Cc2ccccc2)C(=O)N(CCCN(C)C)c2ccccc21 (stereo not drawn)	n	n	n	n	x	n
CCc1noc(C)c1C(=O)NNC(=O)COc1ccc(C)c(C)c1	n	n	n	n	x	n
O=C(NN1CC(C(=O)OCc2ccc(Br)cc2)CC1=O)c1ccccc1 (stereo not drawn)	n	n	n	n	n	n
OC(COc1ccc2ccccc2c1Br)Cn1ccnc1 (stereo not drawn)	n	21µM	n	n	n	u
Nc1nonc1N/N=C/c1c(O)ccc2ccccc12	n	n	n	-59.4	n	n
COc1cccc(-c2cc(C(F)(F)F)nc(N3CCOCC3)n2)c1	n	n	n	n	n	n
O=C(CCl)NCCNC(=O)c1cc(OCC(F)(F)F)ccc1OCC(F)(F)F	n	u	x	-60	n	u
Cc1ccc2c(c1)NC(=O)C(CC(=O)NCCCN1CCN(c3cc(C)ccc3C)CC1)O2 (stereo not drawn)	n	7.3µM	n	n	n	8.2µM
